Compounds with a hit are over-represented: about 5.1% of the library has one in this group of screens.
NPSR antagonist – antagonists of human neuropeptide S receptor cAMP signaling. Q6W5P4. CHO-NPSR cells, cAMP TR-FRET, antagonist mode. Potency, µM (titrated, usually from 38.3 µM), for inactives: top-dose activity change, negative = inhibition, usual class: inhibitors. AID 1461. 1% of 220,000 active; also: potency is read from the fitted curve at half-maximal effect; nearly all actives have a fitted effect of over 50% in size
Target sequence (Q6W5P4 whole entry, looked up): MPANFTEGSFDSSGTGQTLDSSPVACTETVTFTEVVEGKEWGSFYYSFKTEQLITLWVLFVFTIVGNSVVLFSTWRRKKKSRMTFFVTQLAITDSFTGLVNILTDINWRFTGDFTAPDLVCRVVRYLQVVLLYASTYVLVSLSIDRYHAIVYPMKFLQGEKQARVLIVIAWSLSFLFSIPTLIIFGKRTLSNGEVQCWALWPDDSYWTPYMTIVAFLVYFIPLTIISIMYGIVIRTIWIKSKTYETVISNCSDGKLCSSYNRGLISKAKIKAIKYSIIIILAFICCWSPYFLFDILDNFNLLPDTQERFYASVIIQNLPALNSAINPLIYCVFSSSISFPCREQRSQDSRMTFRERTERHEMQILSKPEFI
PNC assembly inh – blocks assembly of the perinucleolar compartment; PC3M PTB-GFP, PNC prevalence imaging, 16 h; active compounds read low; 3.1% of 140,000 active; activity change (PNC), negative = inhibition, % at 10 µM;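 active = readout at or below -70, meaning at least 70% loss of cells showing the perinucleolar compartment, a nuclear body marking cancer cells; inconclusive = readout between -30 and a set limit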;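 also: plate controls were DMSO wells for no effect and camptothecin positive control wells for full effect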
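Read-out is percentage of cells bearing a perinucleolar compartment, from automated 20x imaging of fixed, Hoechst-stained PC3M PTB-GFP cells. Cells were seeded 4 h, then exposed 16 h to compound (23 nl of library stock) in duplicate plates.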
Tau fluor counter – counter-screen for tau fibril formation inhibitors; Potency, µM (doses to about 57.7 µM), for inactives: top-dose activity change, negative = decrease; 0.93% of 280,000 active; AID 1463; tau K18 P301L Alexa594 fluorescence, heparin fibrillization; also: potency is read from the fitted curve at half-maximal effect; nearly all actives have a fitted effect of over 55% in size
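Human K18 P301L tau (15 uM unlabeled plus 0.24 uM Alexa 594-labeled, final) in 100 mM sodium acetate pH 7 was mixed with compound and 20 uM heparin and incubated 6 hr at 37 C.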
Tau FP inhib – inhibitors of human tau fibril formation; P10636; Potency, µM (doses to about 57.7 µM), for the others: top-dose activity, negative = inhibition, most hits filed as inhibitors; K18 P301L tau heparin fibrillization, Alexa594 FP, 6 h; 0.39% of 280,000 active; also: potency is read from the fitted curve at half-maximal effect; nearly all actives have a fitted effect of over 55% in size
Target sequence (P10636 561-689 P618L limits assumed): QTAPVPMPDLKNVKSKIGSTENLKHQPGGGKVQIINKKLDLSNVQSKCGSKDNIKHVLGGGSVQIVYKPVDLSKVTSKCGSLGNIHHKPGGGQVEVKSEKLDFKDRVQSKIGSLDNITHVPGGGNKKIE
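Recombinant K18 P301L […], labeled with Alexa 594 at 0.24 uM over 15 uM unlabeled; heparin inducer 20 uM final; 37 C, 6 hr; FP endpoint.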
Tau ThT inhib – blocks human tau fibril formation measured by thioflavin T; P10636; recombinant tau K18 P301L (four-repeat tau fragment), heparin-induced fibrillization, ThT fluorescence; Potency, µM (doses to about 57.4 µM), inactives show at the highest dose activity, negative = inhibition, hits mostly inhibitors; 2.1% of 270,000 active; also: potency is read from the fitted curve at half-maximal effect; nearly all actives have a fitted effect of over 55% in size
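Recombinant human tau K18 fragment […] carrying P301L, 15 uM unlabeled plus 0.24 uM Alexa 594-labeled, was fibrillized with 20 uM heparin in 100 mM sodium acetate pH 7 for 6 hr at 37 C; 30 uM ThT fluorescence read after 1 hr.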
KDM4E inh – inhibitors of human JMJD2E histone demethylase | 1.6% of 230,000 active | JMJD2E catalytic domain, FDH-coupled NADH fluorescence (FDH is formaldehyde dehydrogenase) | B2RXH2 | Potency, µM (series often up to 57.1 µM), for the others: top-dose activity change, negative = inhibition, most hits filed as inhibitors; active = well fitted inhibition curve with a large enough effect, not every such curve was filed as active; inconclusive = small, poorly fitted or top-dose-only effect, or another doubt; inactive = no such curve, though single readings can be large or run the other way;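 also: potency is read from the fitted curve at half-maximal effect; 0% = wells with enzyme and -100% = buffer wells without enzyme; nearly all actives have a fitted effect of over 50% in size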
* marks the source's active call; other numbers are inactive results; ? = inconclusive; . = no result given; [ ] = remark or other dose. Unless noted, calls follow the shape of the dose curve; as a rule, active = well fitted curve in the direction sought with a large enough effect; inconclusive = small, poorly fitted or top-dose-only effect, or another doubt; inactive = no such curve, though single readings can be large; an effect the other way counts as inactive or inconclusive. Unless noted, % is scaled to controls: 0 for no effect and ±100 for the full control effect.

SMILES	NPSR antagonist	PNC assembly inh	Tau fluor counter	Tau FP inhib	Tau ThT inhib	KDM4E inh
Cc1[nH]c2ccc(F)cc2c1CCN(Cc1cccnc1)C(=S)Nc1cccc(F)c1	10µM*	.	?	13.0%	-13.2%	7.6%
COC(=O)c1ccc(NC(=O)CSc2cn(CC(=O)N3CCCCCC3)c3ccccc23)cc1	.	.	-25.6%	8.1%	-13.0%	.
O=S(=O)(c1ccccc1)c1nc(-c2ccc(Cl)cc2Cl)oc1N1CCCCCC1	.	.	-18.2%	-12.0%	-9.1%	.
CCN(CC)c1ccc(NC(=O)CN2CCN(CC(=O)Nc3ccc(F)cc3)CC2)cc1	-12.1%[46.1 µM]	8.7	-16.8%	16.6%	-6.2%	-9.2%
CCOC(=O)C1=C(C)Nc2sc(C(=O)c3ccc(OC)cc3)c(N)c2C1c1ccc(C(=O)OC)cc1 (centres undefined)	-6.7%	167.5	5.01µM*[quencher]	7.3%	5.5%	2.9%
CC(C)OCCCNC(=O)c1ccc(-n2c(-c3ccccc3)cc3c2CCCC3)cc1	.	.	?	14.1µM*	-9.4%	.
COc1cc(O)c2c(=O)cc(-c3ccccc3)oc2c1	8.0%	.	-16.1%	-13.2%	?	10.4%
COc1ccc(N2CCN(C(=O)CN(c3ccccc3)S(C)(=O)=O)CC2)cc1	-3.0%[46.1 µM]	?	-15.6%	1.1%	-15.5%	3.9%
Cc1ccc(C2=NOC(=O)/C2=C\C=C\c2ccccc2)cc1	10µM*	.	?	14.1µM*	12.6µM*	?
COc1ccc(N(CC(=O)N2CCN(Cc3ccc4c(c3)OCO4)CC2)S(=O)(=O)c2ccc(F)cc2)cc1	-28.2%	.	-8.2%	5.3%	-15.7%	-4.9%
Cc1ccc(C(=O)Nc2ccc3c4c(cccc24)CC3)cc1[N+](=O)[O-]	-10.1%[46.1 µM]	-81.3*	-12.3%	-5.7%	-6.1%	0.2%
CCCCN(CCCNC(=O)c1cc(Nc2cccc(SC)c2)nc2ccccc12)Cc1ccccc1	.	.	1.78µM*[quencher]	?	?	.
COc1ccc2c(c1)c(=O)c(C(=O)c1ccccc1)cn2CC(=O)Nc1ccc2c(c1)OCO2	.	.	-29.1%	-1.0%	-10.3%	.
O=C(NN=C1CCCC1)c1cccs1	22.6%	10.7	4.5%	-3.4%	5.0%	-7.2%
CCc1ccccc1NC(=O)CSc1nnc(COc2ccccc2Cl)o1	.	.	-25.1%	6.6%	-14.9%	.
CCN1CCc2c(sc(-n3cccc3)c2C(C)NC(=O)Nc2ccc(Br)cc2)C1 (centres undefined)	.	.	?	25.1µM*	-3.8%	.
O=C1N/C(=N/NC(=O)c2cccc3ccccc23)S/C1=C\c1ccccc1OCc1ccccc1	-19.3%[46.1 µM]	-3.8	-29.0%	0.6%	?	5.9%
COc1cccc(C(c2sc3nc(-c4ccco4)nn3c2O)N2CCC(C)CC2)c1 (centres undefined)	.	.	-11.2%	-10.3%	-12.8%	.
CCOC(=O)c1c(C)[nH]c(C)c1S(=O)(=O)N1CCN(c2ccc(Cl)cc2)CC1	.	.	?	-6.3%	-2.2%	.
O=c1cc(-c2ccccc2)[nH]c2ccc(Cl)cc12	.	.	-4.2%[126 µM]	-6.9%[126 µM]	-7.1%[126 µM]	.
CSc1ncc(C(=O)Nc2ccc(C)c(Cl)c2)c(-c2ccccc2)n1	.	.	-17.5%	-13.9%	-1.1%	.
CCCC1=Nc2cc(C(=O)NCc3ccccc3)ccc2Sc2ccccc21	.	.	-26.5%	-12.8%	-13.9%	.
CC(C)N(Cc1nc(-c2ccccc2)no1)C(=O)Cc1ccccc1	-7.0%[46.1 µM]	?	-9.3%	-5.6%	-9.9%	0.4%
CCc1ccccc1NS(=O)(=O)c1cc(Br)cc2c1N(C(=O)C1CC1)CC2	.	.	-16.5%	-6.1%	-4.2%	.
O=C(C[n+]1ccc(C(=O)N/N=C/c2ccc(Cl)cc2Cl)cc1)c1ccccc1	-5.5%[46.1 µM]	-3.1	?	9.8%	15.8µM*	2.7%
SMILES	NPSR antagonist	PNC assembly inh	Tau fluor counter	Tau FP inhib	Tau ThT inhib	KDM4E inh
CC(=O)c1cccc(NC(=O)NC2CC3CCCC(C2)N3CC(C)C)c1 (centres undefined)	0.4%[46.1 µM]	-100.0*	2.7%	2.8%	2.7%	-7.6%
Cc1ccc(C)c(N2CCN(C(=O)C(CC(C)C)NS(=O)(=O)c3ccc4nc(C)sc4c3)CC2)c1 (centres undefined)	.	.	-14.4%	5.9%	-11.7%	.
O=C(Oc1cccc2c(OC(=O)N3CCCC3)cccc12)N1CCCC1	-0.7%[46.1 µM]	-100.0*	-7.3%	3.1%	3.8%	-6.7%
Cc1ccc(NC(=O)/C=C/c2ccc([N+](=O)[O-])s2)c(C)c1	-30.4%	-97.5*	?	?	?	3.3%
COc1cccc(C(C(=O)NC2CCCCC2)N(C(=O)c2ccco2)c2ccc(-n3cnnn3)c(C)c2)c1 (centres undefined)	-11.2%[46.1 µM]	-100.0*	-2.5%	6.2%	1.6%	0.0%
O=C1NN(c2ccccc2)C(=O)/C1=C/c1coc2ccccc2c1=O	-15.5%	?	9.1%	-1.3%	11.0%	-4.8%
Cc1occc1C(=O)N/N=C/c1c[nH]c2ccccc12	-11.6%[46.1 µM]	15.6	-19.4%	11.1%	?	8.2%
CCOC(=O)C(C(=O)NCCCN1CCOCC1)C1CCCCC1 (centres undefined)	-3.6%[46.1 µM]	-100.0*	2.9%	8.4%	4.2%	-4.3%
c1cc2[nH]snc2c2nc(C3CC3)nc12	13.7%[46.1 µM]	-13.0	-13.4%	-11.7%	?	20µM*
CCOc1ccc2nc(N=NC3=C(O)CC(C)(C)CC3=O)sc2c1	-28.0%	.	-22.9%	-8.3%	14.1µM*	22.4µM*
NC(C(=O)O)[C@H](O)C(=O)O (some centres undefined)	.	.	4.5%	-2.0%	11.3%	.
COc1ccc(/C=N/NC(=O)c2cc(-c3cccn3C)n[nH]2)cc1OC	1.9%	42.0	-23.2%	-10.7%	?	-10.9%
CC(=O)CCc1ccc(OC(=O)c2cccnc2)cc1	7.3%[46.1 µM]	-100.0*	-1.1%	3.0%	-3.0%	2.2%
CC(C)c1ccc(NC(=O)CSc2nc(=O)n(Cc3cccnc3)c3c2CCC3)cc1	.	.	-3.0%	1.5%	-14.2%	.
Cc1cc2nc(CS)[nH]c2cc1C	2.3%	.	-25.5%	-2.7%	31.6µM*	317.2%
O=C(NC1CCCCC1)C1Cc2ccccc2CN1S(=O)(=O)c1ccc(F)cc1 (centres undefined)	-11.1%[46.1 µM]	-100.0*	-10.7%	-13.0%	-0.1%	-2.7%
Cc1nc(CC(=O)Nc2cc(Cl)ccc2C)cs1	.	.	-4.7%	4.4%	-4.7%	.
Cc1cc2ccccn2c1C(=O)c1ccc(N/N=C/c2ccc(C(=O)O)cc2)c([N+](=O)[O-])c1	-46.8%	.	-27.8%	-6.4%	3.16µM*	-16.6%
Cc1ccc(S/C=C\C(=O)c2ccccc2)cc1	12.6µM*	?	-23.8%	?	?	-2.4%
CN=C(c1ccc(C)cc1)n1c(=S)nc(-c2ccc(C)cc2)n(C)c1=S	-53.7%	.	-6.7%	-12.5%	?	?
COC(=O)CNC(=O)COC(=O)C(Cc1ccccc1)NC(=O)c1ccco1 (centres undefined)	-21.6%[46.1 µM]	-115.1*	3.9%	-4.4%	-5.6%	4.2%

High-throughput results as filed in PubChem BioAssay.
